# Measurements reported in paper PMC7862700, “An all-to-all approach to the identification of sequence-specific readers for epigenetic DNA modifications on cytosine”.
# Experiments:
# Assay in all cases: DAPPL (digital affinity profiling via proximity ligation, sequencing); 10 mM Tris-HCl pH 7.5, 50 mM NaCl, 1 mM DTT, 4% glycerol, room temperature, 30 min; GST-TFs on glutathione beads, 16-mer random dsDNA library, 0.1% formaldehyde crosslink after washing; high values mean tight binding
# Conditions in all cases: protein: recombinant; tags: N-terminal GST; dsDNA, one strand shown
# ELK1 = biological target: T1, ELK1 (Homo sapiens, UniProt P19419 1-428)
# T1 sequence: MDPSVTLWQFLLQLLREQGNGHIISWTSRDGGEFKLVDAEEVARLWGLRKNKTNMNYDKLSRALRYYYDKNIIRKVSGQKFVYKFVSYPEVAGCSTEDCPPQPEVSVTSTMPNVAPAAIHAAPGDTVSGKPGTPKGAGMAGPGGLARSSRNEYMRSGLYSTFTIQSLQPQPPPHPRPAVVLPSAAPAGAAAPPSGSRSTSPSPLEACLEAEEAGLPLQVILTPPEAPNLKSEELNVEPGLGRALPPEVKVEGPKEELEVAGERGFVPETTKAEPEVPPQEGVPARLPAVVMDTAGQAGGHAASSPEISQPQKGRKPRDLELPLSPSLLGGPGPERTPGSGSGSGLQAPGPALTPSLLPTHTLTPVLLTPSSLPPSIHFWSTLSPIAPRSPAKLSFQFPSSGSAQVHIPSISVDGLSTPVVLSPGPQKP
# How it was run: (§1)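 In yeast, human transcription factors were expressed with a GST fusion, then pulled down on glutathione beads and given DNA barcodes. Pooled with a tag-only sample, they were exposed to 200 nmole of a 16-mer random double-stranded DNA library (Tris/NaCl/DTT/glycerol buffer, room temperature, 30 min), washed, crosslinked with 0.1% formaldehyde, proximity-ligated using BsaI/T4 ligase for 1 h at 37 °C, PCR-amplified and read on an Illumina NextSeq500. Each hexamer's frequency of reads for a factor, divided by the matching frequency for the tag-only sample, gives the binding signal.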
# ERG = biological target: T2, ERG (Homo sapiens, UniProt P11308 1-479)
# T2 sequence: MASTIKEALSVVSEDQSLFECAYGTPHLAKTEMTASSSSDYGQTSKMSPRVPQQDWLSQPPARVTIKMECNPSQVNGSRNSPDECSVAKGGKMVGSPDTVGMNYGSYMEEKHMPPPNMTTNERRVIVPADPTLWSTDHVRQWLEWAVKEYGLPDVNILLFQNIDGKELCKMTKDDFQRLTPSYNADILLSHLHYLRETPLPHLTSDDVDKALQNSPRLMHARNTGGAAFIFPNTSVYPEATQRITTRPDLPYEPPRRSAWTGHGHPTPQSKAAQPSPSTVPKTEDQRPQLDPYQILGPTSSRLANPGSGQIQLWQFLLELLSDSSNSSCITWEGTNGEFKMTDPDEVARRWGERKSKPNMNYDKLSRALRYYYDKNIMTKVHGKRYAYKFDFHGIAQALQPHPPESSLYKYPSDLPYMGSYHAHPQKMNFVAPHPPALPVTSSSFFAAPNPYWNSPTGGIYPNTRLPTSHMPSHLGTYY
# How it was run: as §1
# EHF = biological target: T3, EHF (Homo sapiens, UniProt Q9NZC4 1-300)
# T3 sequence: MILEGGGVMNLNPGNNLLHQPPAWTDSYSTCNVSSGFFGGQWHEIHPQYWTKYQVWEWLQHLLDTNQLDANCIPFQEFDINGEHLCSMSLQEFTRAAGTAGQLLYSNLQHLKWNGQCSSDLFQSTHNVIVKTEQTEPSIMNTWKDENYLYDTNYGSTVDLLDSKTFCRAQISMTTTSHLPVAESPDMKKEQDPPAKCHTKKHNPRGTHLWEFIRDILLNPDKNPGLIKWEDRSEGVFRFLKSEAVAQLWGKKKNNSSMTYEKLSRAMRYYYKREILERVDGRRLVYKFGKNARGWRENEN
# How it was run: as §1
# SPIB = SPIB (Homo sapiens, UniProt Q01892 1-262)
# SPIB, sequence (Q01892 whole entry): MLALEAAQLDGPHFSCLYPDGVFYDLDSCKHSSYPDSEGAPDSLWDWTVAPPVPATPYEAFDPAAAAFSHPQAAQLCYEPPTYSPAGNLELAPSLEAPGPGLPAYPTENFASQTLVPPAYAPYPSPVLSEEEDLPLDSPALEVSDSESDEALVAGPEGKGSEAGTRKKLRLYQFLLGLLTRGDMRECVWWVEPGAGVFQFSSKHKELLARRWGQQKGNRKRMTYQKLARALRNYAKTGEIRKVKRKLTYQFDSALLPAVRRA
# How it was run: as §1
# FEV = biological target: T4, FEV (Homo sapiens, UniProt Q99581 1-238)
# T4 sequence: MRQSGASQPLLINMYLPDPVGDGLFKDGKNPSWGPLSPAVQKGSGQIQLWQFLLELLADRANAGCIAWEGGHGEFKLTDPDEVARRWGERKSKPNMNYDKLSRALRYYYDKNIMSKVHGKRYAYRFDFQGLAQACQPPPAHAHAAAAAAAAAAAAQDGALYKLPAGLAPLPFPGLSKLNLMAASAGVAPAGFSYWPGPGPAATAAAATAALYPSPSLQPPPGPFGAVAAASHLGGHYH
# How it was run: as §1
# ELF4 = ELF4 (Homo sapiens, UniProt Q99607 1-663)
# ELF4, sequence (Q99607 whole entry): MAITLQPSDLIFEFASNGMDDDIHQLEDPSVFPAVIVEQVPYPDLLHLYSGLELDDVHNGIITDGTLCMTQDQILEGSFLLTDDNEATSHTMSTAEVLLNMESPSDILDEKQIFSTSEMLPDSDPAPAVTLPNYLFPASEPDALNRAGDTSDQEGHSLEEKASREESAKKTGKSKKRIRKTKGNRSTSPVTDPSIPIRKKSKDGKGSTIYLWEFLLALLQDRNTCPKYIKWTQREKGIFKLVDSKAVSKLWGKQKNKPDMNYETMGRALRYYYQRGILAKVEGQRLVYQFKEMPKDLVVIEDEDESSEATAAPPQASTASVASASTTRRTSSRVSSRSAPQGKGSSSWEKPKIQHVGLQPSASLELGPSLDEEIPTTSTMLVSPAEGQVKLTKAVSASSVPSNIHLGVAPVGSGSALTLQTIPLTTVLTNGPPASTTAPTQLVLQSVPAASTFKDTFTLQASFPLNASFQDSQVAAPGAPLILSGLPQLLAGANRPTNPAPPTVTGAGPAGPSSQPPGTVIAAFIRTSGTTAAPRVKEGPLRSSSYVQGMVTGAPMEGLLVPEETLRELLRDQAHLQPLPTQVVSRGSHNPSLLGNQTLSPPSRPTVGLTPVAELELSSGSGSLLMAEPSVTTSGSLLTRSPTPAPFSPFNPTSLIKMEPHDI
# How it was run: as §1
# ELK4 = biological target: T5, ELK4 (Homo sapiens, UniProt P28324-2 1-405)
# T5 sequence: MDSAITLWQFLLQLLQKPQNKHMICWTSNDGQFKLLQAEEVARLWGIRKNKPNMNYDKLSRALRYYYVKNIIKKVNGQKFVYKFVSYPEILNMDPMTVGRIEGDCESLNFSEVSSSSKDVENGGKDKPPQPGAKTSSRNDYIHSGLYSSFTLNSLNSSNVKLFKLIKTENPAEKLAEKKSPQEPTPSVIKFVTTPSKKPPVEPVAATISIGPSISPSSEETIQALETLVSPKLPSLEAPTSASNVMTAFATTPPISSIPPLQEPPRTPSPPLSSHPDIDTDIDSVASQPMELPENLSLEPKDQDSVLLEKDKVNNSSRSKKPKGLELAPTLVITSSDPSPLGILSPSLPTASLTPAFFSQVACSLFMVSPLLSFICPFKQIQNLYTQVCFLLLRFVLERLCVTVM
# How it was run: as §1
# ETV2 = biological target: T6, ETV2 (Homo sapiens, UniProt O00321 1-342)
# T6 sequence: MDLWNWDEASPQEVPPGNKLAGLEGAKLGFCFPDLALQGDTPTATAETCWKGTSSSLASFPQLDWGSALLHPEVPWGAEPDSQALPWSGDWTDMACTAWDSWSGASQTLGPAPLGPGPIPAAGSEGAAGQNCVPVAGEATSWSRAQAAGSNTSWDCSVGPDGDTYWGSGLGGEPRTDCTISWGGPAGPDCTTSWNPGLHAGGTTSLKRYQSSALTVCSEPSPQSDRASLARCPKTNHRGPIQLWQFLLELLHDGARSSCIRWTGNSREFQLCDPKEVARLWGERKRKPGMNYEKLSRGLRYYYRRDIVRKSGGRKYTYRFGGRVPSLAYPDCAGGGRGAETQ
# How it was run: as §1
# ETV1 = ETV1 (Homo sapiens, UniProt P50549 1-477)
# ETV1, sequence (P50549 whole entry): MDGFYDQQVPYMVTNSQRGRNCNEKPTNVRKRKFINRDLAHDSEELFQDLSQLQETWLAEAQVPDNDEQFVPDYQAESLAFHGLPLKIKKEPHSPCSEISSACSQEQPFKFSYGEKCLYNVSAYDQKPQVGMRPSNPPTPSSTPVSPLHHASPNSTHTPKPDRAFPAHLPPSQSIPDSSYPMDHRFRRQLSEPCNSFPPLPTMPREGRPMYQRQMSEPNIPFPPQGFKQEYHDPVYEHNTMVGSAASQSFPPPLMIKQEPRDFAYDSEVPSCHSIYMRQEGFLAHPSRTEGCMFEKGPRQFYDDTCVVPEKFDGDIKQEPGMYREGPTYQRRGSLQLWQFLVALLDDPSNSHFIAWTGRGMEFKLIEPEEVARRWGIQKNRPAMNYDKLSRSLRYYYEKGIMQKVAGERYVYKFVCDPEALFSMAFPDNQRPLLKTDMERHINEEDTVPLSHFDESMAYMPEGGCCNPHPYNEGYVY
# How it was run: as §1
# ERF = biological target: T7, ERF (Homo sapiens, UniProt P50548 1-548)
# T7 sequence: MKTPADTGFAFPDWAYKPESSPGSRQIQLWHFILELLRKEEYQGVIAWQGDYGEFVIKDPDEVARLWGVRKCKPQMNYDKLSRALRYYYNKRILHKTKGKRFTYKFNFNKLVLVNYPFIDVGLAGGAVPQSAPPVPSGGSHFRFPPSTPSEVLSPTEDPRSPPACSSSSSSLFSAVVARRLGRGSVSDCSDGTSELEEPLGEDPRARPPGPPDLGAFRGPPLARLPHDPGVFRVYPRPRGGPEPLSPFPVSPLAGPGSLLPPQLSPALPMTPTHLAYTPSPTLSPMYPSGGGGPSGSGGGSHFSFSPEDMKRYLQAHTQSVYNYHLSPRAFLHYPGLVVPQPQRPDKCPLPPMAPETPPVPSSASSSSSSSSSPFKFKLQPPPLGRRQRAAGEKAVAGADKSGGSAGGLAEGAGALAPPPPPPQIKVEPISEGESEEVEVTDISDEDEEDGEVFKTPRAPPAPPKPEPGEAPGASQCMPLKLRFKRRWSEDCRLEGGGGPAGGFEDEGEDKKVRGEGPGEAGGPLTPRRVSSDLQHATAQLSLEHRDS
# How it was run: as §1
# ETV3L = biological target: T8, ETV3L (Homo sapiens, UniProt Q6ZN32 1-361)
# T8 sequence: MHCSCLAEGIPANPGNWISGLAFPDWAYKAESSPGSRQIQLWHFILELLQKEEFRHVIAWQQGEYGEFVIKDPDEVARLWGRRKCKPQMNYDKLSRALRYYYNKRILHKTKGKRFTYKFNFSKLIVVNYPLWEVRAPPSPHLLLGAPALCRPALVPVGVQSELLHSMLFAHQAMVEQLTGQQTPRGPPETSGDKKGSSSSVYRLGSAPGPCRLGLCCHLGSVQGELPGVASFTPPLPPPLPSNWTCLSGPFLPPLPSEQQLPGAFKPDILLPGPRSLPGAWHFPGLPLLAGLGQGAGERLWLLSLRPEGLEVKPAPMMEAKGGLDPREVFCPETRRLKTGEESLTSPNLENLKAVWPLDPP
# How it was run: as §1
# ETS2 = biological target: T9, ETS2 (Homo sapiens, UniProt P15036 1-469)
# T9 sequence: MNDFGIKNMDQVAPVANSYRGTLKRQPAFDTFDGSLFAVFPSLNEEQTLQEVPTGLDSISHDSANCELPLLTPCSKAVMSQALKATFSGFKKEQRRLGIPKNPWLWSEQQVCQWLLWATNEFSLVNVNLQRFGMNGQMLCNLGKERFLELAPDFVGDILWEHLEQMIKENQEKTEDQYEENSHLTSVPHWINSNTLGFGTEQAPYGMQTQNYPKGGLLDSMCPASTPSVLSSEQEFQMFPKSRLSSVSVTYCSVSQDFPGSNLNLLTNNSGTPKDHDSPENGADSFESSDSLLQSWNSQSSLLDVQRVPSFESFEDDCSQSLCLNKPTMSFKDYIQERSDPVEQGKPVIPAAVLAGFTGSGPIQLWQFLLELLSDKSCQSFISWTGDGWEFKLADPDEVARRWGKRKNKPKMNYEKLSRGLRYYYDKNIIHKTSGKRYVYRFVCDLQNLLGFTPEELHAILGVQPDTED
# How it was run: as §1
# SPDEF = biological target: T10, SPDEF (Homo sapiens, UniProt O95238 1-335)
# T10 sequence: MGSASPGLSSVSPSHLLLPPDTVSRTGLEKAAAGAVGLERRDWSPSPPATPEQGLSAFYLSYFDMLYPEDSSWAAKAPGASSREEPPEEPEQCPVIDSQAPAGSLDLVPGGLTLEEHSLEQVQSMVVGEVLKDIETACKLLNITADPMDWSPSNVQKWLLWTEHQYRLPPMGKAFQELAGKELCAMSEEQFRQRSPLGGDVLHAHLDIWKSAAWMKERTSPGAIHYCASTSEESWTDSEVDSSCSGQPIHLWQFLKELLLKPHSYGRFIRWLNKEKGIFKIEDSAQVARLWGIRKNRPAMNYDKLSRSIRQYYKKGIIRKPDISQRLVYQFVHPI
# How it was run: as §1
# ETV7 = biological target: T11, ETV7 (Homo sapiens, UniProt Q9Y603 1-341)
# T11 sequence: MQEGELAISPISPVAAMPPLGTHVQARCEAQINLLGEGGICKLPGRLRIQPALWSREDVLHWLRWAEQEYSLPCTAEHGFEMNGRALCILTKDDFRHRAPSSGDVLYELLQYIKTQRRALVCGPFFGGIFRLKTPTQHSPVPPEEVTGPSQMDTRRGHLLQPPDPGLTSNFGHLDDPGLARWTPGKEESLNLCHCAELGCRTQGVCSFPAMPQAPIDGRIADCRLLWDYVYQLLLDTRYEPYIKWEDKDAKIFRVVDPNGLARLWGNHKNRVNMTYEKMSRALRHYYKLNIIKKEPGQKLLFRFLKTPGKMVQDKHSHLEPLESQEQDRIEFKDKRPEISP
# How it was run: as §1
# ETV3 = biological target: T12, ETV3 (Homo sapiens, UniProt P41162-2 1-143)
# T12 sequence: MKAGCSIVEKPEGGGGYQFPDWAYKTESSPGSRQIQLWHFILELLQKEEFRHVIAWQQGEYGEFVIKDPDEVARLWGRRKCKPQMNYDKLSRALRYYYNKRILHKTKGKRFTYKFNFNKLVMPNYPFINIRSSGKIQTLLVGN
# How it was run: as §1
sequence,measurement,setting,value
ACACCG,binding signal,ELK1,"1.05 fold enrichment (6-mer frequency, TF over GST control)"
same,binding signal,ERG,"1.13 fold enrichment (6-mer frequency, TF over GST control)"
same,binding signal,EHF,"1.03 fold enrichment (6-mer frequency, TF over GST control)"
same,binding signal,SPIB,"1.06 fold enrichment (6-mer frequency, TF over GST control)"
same,binding signal,FEV,"1.26 fold enrichment (6-mer frequency, TF over GST control)"
same,binding signal,ELF4,"1.11 fold enrichment (6-mer frequency, TF over GST control)"
same,binding signal,ELK4,"1.03 fold enrichment (6-mer frequency, TF over GST control)"
same,binding signal,ETV2,"1.03 fold enrichment (6-mer frequency, TF over GST control)"
same,binding signal,ETV1,"1.09 fold enrichment (6-mer frequency, TF over GST control)"
same,binding signal,ERF,"1 fold enrichment (6-mer frequency, TF over GST control)"
same,binding signal,ETV3L,"1.04 fold enrichment (6-mer frequency, TF over GST control)"
same,binding signal,ETS2,"1.07 fold enrichment (6-mer frequency, TF over GST control)"
same,binding signal,SPDEF,"1.09 fold enrichment (6-mer frequency, TF over GST control)"
same,binding signal,ETV7,"1.01 fold enrichment (6-mer frequency, TF over GST control)"
same,binding signal,ETV3,"1.03 fold enrichment (6-mer frequency, TF over GST control)"
